Read-out in assay [1]: Human Leukocyte Antigen - DR isotype (HLADR), HLA-DRA (gene 3122)
The assay can be described thus: BSK_BE3C_HLADR: BioMAP Diversity Plus: BE3C Assay for Human Leukocyte Antigen - DR isotype (HLADR) Biomarker Activity (AID 2283032). Conditions: primary human bronchial epithelial cells; actives raise or lower the signal. In outline:
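Signal came from an ELISA for HLA-DR in human bronchial epithelial primary cells harvested 24 h after treatment; gain- and loss-of-signal fitting used DMSO controls as reference.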

Read-out in assay [2]: Vascular cell adhesion molecule 1 (VCAM1), VCAM1 (gene 7412)
In words: BSK_4H_VCAM1: BioMAP Diversity Plus: 4H Assay for Vascular cell adhesion molecule 1 (VCAM1) Biomarker Activity (AID 2283033).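 On outcome: cell-surface VCAM-1 protein measured by ELISA.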 Conditions: primary human endothelial cells (HUVEC); actives raise or lower the signal. In outline: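 Endpoint derived from bidirectional fitting against DMSO controls of VCAM-1 ELISA signal in umbilical vein endothelial cells sampled at 24 h following treatment.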

Read-out in assay [3]: Interferon-gamma inducible Protein 10 (IP10), CXCL10 (gene 3627)
In words: BSK_BE3C_IP10: BioMAP Diversity Plus: BE3C Assay for Interferon-gamma inducible Protein 10 (IP10) Biomarker Activity (AID 2283034). Conditions: primary human bronchial epithelial cells; actives raise or lower the signal. Summed up: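 Using primary human bronchial epithelial cultures, the assay captures IP-10 by ELISA one day (24 h) after exposure. Parallel SRB staining of total protein flags overt cytotoxicity. Fits run bidirectionally relative to DMSO.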

Read-out in assay [4]: Monokine induced gamma interferon (MIG), CXCL9 (gene 4283)
In words: BSK_BE3C_MIG: BioMAP Diversity Plus: BE3C Assay for Monokine induced gamma interferon (MIG) Biomarker Activity (AID 2283035).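 On outcome: MIG protein measured by ELISA in BE3C cultures after 24 h of dosing.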 Conditions: primary human bronchial epithelial cells; actives raise or lower the signal. In outline:
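MIG level was determined by ELISA after 24 h chemical treatment of primary human bronchial epithelial cells. Values were fitted bidirectionally with DMSO as the negative control and activity baseline.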

Read-out in assay [5]: Transforming growth factor beta 1 (TGFb1), TGFB1 (gene 7040)
The assay can be described thus: BSK_BE3C_TGFb1: BioMAP Diversity Plus: BE3C Assay for Transforming growth factor beta 1 (TGFb1) Biomarker Activity (AID 2283036;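 on outcome: TGF-b1 protein level measured by ELISA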). Conditions: primary human bronchial epithelial cells; actives raise or lower the signal. Summed up:
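In this human primary bronchial epithelial system, an ELISA quantified TGF-b1 one day after dosing. Endpoint changes in either direction were fitted relative to DMSO.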

Read-out in assay [6]: Plasminogen activator inhibitor-1 (PAI1), SERPINE1 (gene 5054)
The assay can be described thus: BSK_BE3C_PAI1: BioMAP Diversity Plus: BE3C Assay for Plasminogen activator inhibitor-1 (PAI1) Biomarker Activity (AID 2283037). Conditions: primary human bronchial epithelial cells; actives raise or lower the signal. Summed up:
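PAI-1 biomarker levels in treated human bronchial epithelial cells are determined by ELISA at 24 h. Both increases and decreases relative to DMSO are fitted.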

Read-out in assay [7]: urokinase plasminogen activator (uPA), PLAU (gene 5328)
In words: BSK_BE3C_uPA: BioMAP Diversity Plus: BE3C Assay for urokinase plasminogen activator (uPA) Biomarker Activity (AID 2283038).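 On outcome: uPA protein level quantified by ELISA in cell cultures; uPA read one day after compound addition.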 Conditions: primary human bronchial epithelial cells; actives raise or lower the signal. In outline: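 Measured by ELISA: uPA from human primary bronchial epithelial cells 24 h after chemical treatment. Values derive from bidirectional curve fitting with DMSO serving as negative control. Total protein by SRB staining in parallel wells flagged overt cytotoxicity.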

Read-out in assay [8]: Urokinase-type plasminogen activator receptor (uPAR), PLAUR (gene 5329)
The assay can be described thus: BSK_BE3C_uPAR: BioMAP Diversity Plus: BE3C Assay for Urokinase-type plasminogen activator receptor (uPAR) Biomarker Activity (AID 2283039).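 On outcome: uPAR protein level measured by ELISA on the cells; cells exposed to compound for one day before measurement.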 Conditions: primary human bronchial epithelial cells; actives raise or lower the signal. Summed up:
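A uPAR ELISA serves as the readout, taken 24 h after treating primary human bronchial epithelial cells. Responses in either direction are fitted against DMSO, which defines baseline activity.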

Read-out in assay [9]: Interleukin-6 (IL6), IL6 (gene 3569)
In words: BSK_CASM3C_IL6: BioMAP Diversity Plus: CASM3C Assay for Interleukin-6 (IL6) Biomarker Activity for (AID 2283040). Conditions: primary human coronary artery smooth muscle cells; actives raise or lower the signal.

Read-out in assay [10]: Tissue plasminogen activator (tPA), PLAT (gene 5327)
In words: BSK_BE3C_tPA: BioMAP Diversity Plus: BE3C Assay for Tissue plasminogen activator (tPA) Biomarker Activity (AID 2283041).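 On outcome: tPA level quantified by ELISA one day after compound addition.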 Conditions: primary human bronchial epithelial cells; actives raise or lower the signal. In outline: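 Bidirectional curve fitting relative to DMSO defined activity, with tPA detected by ELISA in chemically treated human bronchial epithelial primary cells at 24 hours.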

Read-out in assay [11]: Interleukin-8 (IL8), CXCL8 (gene 3576)
In words: BSK_CASM3C_IL8: BioMAP Diversity Plus: CASM3C Assay for Interleukin-8 (IL8) Biomarker Activity (AID 2283042).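 Further: IL-8 protein level quantified by ELISA.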 Conditions: primary human coronary artery smooth muscle cells; actives raise or lower the signal.

Read-out in assay [12]: Human Leukocyte Antigen - DR isotype (HLADR), HLA-DRA (gene 3122)
In words: BSK_CASM3C_HLADR: BioMAP Diversity Plus: CASM3C Assay for Human Leukocyte Antigen - DR isotype (HLADR) Biomarker Activity (AID 2283043).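 Further: cell-surface HLA-DR protein level quantified by ELISA.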 Conditions: primary human coronary artery smooth muscle cells; actives raise or lower the signal.

Read-out in assay [13]: Macrophage colony-stimulating factor (MCSF), CSF1 (gene 1435)
In words: BSK_CASM3C_MCSF: BioMAP Diversity Plus: CASM3C Assay for Macrophage colony-stimulating factor (MCSF) Biomarker Activity (AID 2283044).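 Further: M-CSF protein amount quantified by ELISA after 24 h exposure.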 Conditions: primary human coronary artery smooth muscle cells; actives raise or lower the signal.

Read-out in assay [14]: Low-density lipoprotein receptor (LDLR), LDLR (gene 3949)
The assay can be described thus: BSK_CASM3C_LDLR: BioMAP Diversity Plus: CASM3C Assay for Low-density lipoprotein receptor (LDLR) Biomarker Activity (AID 2283045).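 Further: LDLR protein level on the cell surface quantified by ELISA.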 Conditions: primary human coronary artery smooth muscle cells; actives raise or lower the signal.

Read-out in assay [15]: Monocyte Chemoattractant Protein-1 (MCP1), CCL2 (gene 6347)
In words: BSK_CASM3C_MCP1: BioMAP Diversity Plus: CASM3C Assay for Monocyte Chemoattractant Protein-1 (MCP1) Biomarker Activity (AID 2283046).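 Further: MCP-1 level quantified by ELISA 24 h after dosing.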 Conditions: primary human coronary artery smooth muscle cells; actives raise or lower the signal.

Assay [16] in a line: BSK_CASM3C_Proliferation: Cell Proliferation Assessment in the BioMAP Diversity Plus: CASM3C Assay (AID 2283047).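 Further: sulforhodamine B total protein stain as relative cell number at 560 nm; sub-confluent cells exposed 48 h before staining; fitted both ways against DMSO so gain or loss of cell number.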 Conditions: primary human coronary artery smooth muscle cells.
Read-out in assay [17]: Monokine induced gamma interferon (MIG), CXCL9 (gene 4283)
The assay can be described thus: BSK_CASM3C_MIG: BioMAP Diversity Plus: CASM3C Assay for Monokine induced gamma interferon (MIG) Biomarker Activity (AID 2283048).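 Further: MIG protein level measured by ELISA.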 Conditions: primary human coronary artery smooth muscle cells; actives raise or lower the signal.

Read-out in assay [18]: serum amyloid A (SAA), SAA1 (gene 6288)
The assay can be described thus: BSK_CASM3C_SAA: BioMAP Diversity Plus: CASM3C Assay for serum amyloid A (SAA) Biomarker Activity (AID 2283049).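 Further: SAA protein level quantified by ELISA.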 Conditions: primary human coronary artery smooth muscle cells; actives raise or lower the signal.

Assay [19] in a line: BSK_CASM3C_SRB: Viability Assessment in the BioMAP Diversity Plus: CASM3C Assay (AID 2283050).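 Further: cells exposed to compound for 24 h.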 Conditions: primary human coronary artery smooth muscle cells.
Read-out in assay [20]: Thrombomodulin, THBD (gene 7056)
The assay can be described thus: BSK_CASM3C_Thrombomodulin: BioMAP Diversity Plus: CASM3C Assay for Thrombomodulin Biomarker Activity (AID 2283051).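 Further: thrombomodulin protein level measured by ELISA 24 h after dosing.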 Conditions: primary human coronary artery smooth muscle cells; actives raise or lower the signal.

AC50 and outcome data for 6 compounds are collected here from PubChem BioAssay (EPA / NIEHS).

The structures appear in SMILES notation. Active and inactive are the calls of the source. How the source made its calls: active means hit-call score of the fitted dose curve at least 0.9, where 1 is the maximum; inactive means score below 0.9.

Usually AC50 stands for the midpoint of the concentration-response curve, whichever way the signal moves. For `ClC1=C(Cl)C2(Cl)C3C(Cl)C=CC3C1(Cl)C2(Cl)Cl` (stereo not given), the AC50 in assay [1] is 26.2 µM (active); in [2], 32.4 µM (active); in assay [3], 32.3 µM (active); in assay [4], 31.3 µM (active); in assay [5], 20 µM (active); in assay [6], 35 µM (active). In addition, the AC50 in [9] was 27.2 µM (active); in assay [10], 20 µM (active); in assay [11], 34.6 µM (active); in assay [12], 29.3 µM (active); in [13], 30 µM (active); in [14], 31.8 µM (active). Further, the AC50 in [15] was 33.6 µM (active); in assay [16], 32 µM (active); in assay [17], 31.2 µM (active); in [18], 30.2 µM (active); in [19] it was 32 µM (active). Besides, the result in assay [7], in assay [8] and in [20] was inactive.
As to `O=Cc1ccco1`, the outcome in assay [1], in assay [2], in assay [3], in assay [4], in [5] and in [7] was inactive. Further, the outcome in assay [8], in [9], in [10], in [11], in assay [12] and in assay [13] was inactive. For the same compound, the result in [14], in assay [15], in assay [16], in assay [17], in [18] and in assay [19] was inactive. For the same compound, in [20], the outcome was inactive.
As for `OCCOCCO`, the outcome in assay [1], in [3], in assay [4], in [5], in [6] and in assay [7] was inactive. In addition, the result in assay [8], in assay [9], in assay [10], in assay [11], in [12] and in assay [13] was inactive. In addition, the result in [14], in assay [15], in assay [16], in assay [17], in assay [18] and in [19] was inactive. Moreover, in [20], the outcome was inactive.
In the case of `COP(=S)(OC)SCN1C(=O)c2ccccc2C1=O`, the result in assay [1], in assay [2], in assay [3], in [4], in [5] and in assay [7] was inactive. Further, the outcome in assay [8], in assay [9], in [10], in [11], in assay [12] and in assay [13] was inactive. Besides, the outcome in [14], in assay [15], in [16], in [17], in assay [18] and in assay [19] was inactive. Further, the outcome in [20] was inactive.
As to `ClC1=C(Cl)[C@]2(Cl)[C@H]3[C@H]([C@@H]4C=C[C@H]3C4)[C@@]1(Cl)C2(Cl)Cl`, the outcome in assay [1], in assay [4], in [5], in [7], in assay [8] and in assay [9] was inactive. In addition, the result in [10] and in assay [20] was inactive. Further, the AC50 in assay [2] is 33.9 µM (active); in assay [3] it was 30.3 µM (active); in [11], 37.4 µM (active); in [12], 34 µM (active); in assay [13] it was 29 µM (active); in [14], 32.6 µM (active). Also, the AC50 in assay [15] was 34 µM (active); in [16] it was 34.3 µM (active); in assay [17] it was 31.6 µM (active); in assay [18], 31.7 µM (active); in assay [19], 31.3 µM (active).
In the case of `O=C(N[C@H](c1ccccc1)[C@@H]1CN2CCC1CC2)c1c(Cl)ccc(C(F)(F)F)c1Cl`, the AC50 in [1] is 39.7 µM (active); in assay [3], 21.9 µM (active); in [4] it was 49 µM (active); in assay [5] it was 19.4 µM (active); in [6] it was 29.7 µM (active); in assay [7], 22.4 µM (active). Further, the AC50 in assay [8] was 34.5 µM (active); in assay [10] it was 29.7 µM (active); in assay [14], 25 µM (active); in assay [16], 25.2 µM (active). In addition, the result in assay [9], in [11], in assay [12], in [13], in assay [15] and in assay [17] was inactive. Further, the outcome in [18], in assay [19] and in [20] was inactive.
